Values joined by “and” are separate entries in the source; they are usually repeats but may differ in a detail not shown here. Identical values can stand only once. The whole screen tested about 5,500 compounds, of which about 2,000 (36%) were called active. Not shown: some 18% with an inconclusive outcome. No stated cut-off is given here; in the data, active means normalized growth mostly below about 0.91 (no sharp cut-off); inconclusive means no clear call, values can overlap the other calls; inactive means mostly above about 0.92. This is one part of the list.
Assay: chemical genetic growth profiling, strain panel (AID 1159580);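 further: tested at 20 µM; growth read once vehicle control cultures reached saturation at 30 °C; 1 = growth at the plate median or of vehicle wells; lower values mean less growth of the strain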
Conditions: S. cerevisiae deletion strains, growth OD

Measured: normalized growth

O=C(O)c1cc(=O)c2c(OCC(O)COc3cccc4oc(C(=O)O)cc(=O)c34)cccc2o1
inactive: locus YAL013W, strain DEP1, hits give low values 1.01 | locus YAL021C, strain ccr4, hits give low values 0.964 | locus YAL026C, strain drs2, hits give low values 1.01 | locus YAL030W, strain snc1, hits give low values 0.996 | locus YBL061C, strain skt5, hits give low values 0.977 | locus YBR009C, strain hhf1, hits give low values 0.994 | locus YBR021W, strain FUR4, hits give low values 1.01 | locus YBR023C, strain chs3, hits give low values 0.992 | locus YBR171W, strain sec66, hits give low values 0.96 | locus YBR229C, strain ROT2, hits give low values 1.01 | locus YBR231C, strain swc5, hits give low values 0.963 | locus YBR279W, strain paf1, hits give low values 0.995 | locus YCL011C, strain gbp2, hits give low values 1 | locus YCL016C, strain dcc1, hits give low values 1.02 | locus YCL029C, strain bik1, hits give low values 1.02 | locus YCL061C, strain MRC1, hits give low values 0.983 | locus YCL069W, strain vba3, hits give low values 0.977 | locus YCR088W, strain abp1, hits give low values 0.974 | locus YDL005C, strain med2, hits give low values 0.974 | locus YDL035C, strain GPR1, hits give low values 1.01 | locus YDL040C, strain nat1, hits give low values 0.964 | locus YDL074C, strain BRE1, hits give low values 1.01 | locus YDL101C, strain DUN1, hits give low values 1.01 | locus YDL185W, strain tfp1, hits give low values 1.03 | locus YDL192W, strain arf1, hits give low values 1.02 | locus YDR001C, strain nth1, hits give low values 0.971 | locus YDR069C, strain doa4, hits give low values 0.971 | locus YDR101C, strain arx1, hits give low values 1.03 | locus YDR137W, strain rgp1, hits give low values 0.973 | locus YDR159W, strain sac3, hits give low values 0.926 | locus YDR162C, strain NBP2, hits give low values 1.01 | locus YDR195W, strain ref2 0.896 | locus YDR297W, strain sur2, hits give low values 0.987 | locus YDR318W, strain mcm21, hits give low values 1.02 | locus YDR334W, strain swr1, hits give low values 0.969 | locus YDR335W, strain msn5, hits give low values 0.967 | locus YDR388W, hits give low values 1.02 | locus YDR392W, strain spt3, hits give low values 1.03 | locus YDR502C, strain sam2, hits give low values 1 | locus YEL003W, strain gim4, hits give low values 0.955 | locus YEL037C, strain rad23, hits give low values 0.955 | locus YEL061C, strain CIN8 (second series), hits give low values 0.964 | locus YEL061C, strain CIN8, hits give low values 1.01 | locus YER015W, strain faa2, hits give low values 0.99 | locus YER016W, strain bim1, hits give low values 0.996 | locus YER110C, hits give low values 1.03 | locus YER111C, strain swi4, hits give low values 0.972 | locus YER155C, strain BEM2 (second series), hits give low values 0.935 | locus YER155C, strain BEM2, hits give low values 1.01 | locus YER167W, strain BCK2, hits give low values 1.01 | locus YFR010W, strain ubp6, hits give low values 0.969 | locus YGL078C, strain dbp3, hits give low values 1.01 | locus YGL086W, strain mad1, hits give low values 1 | locus YGL167C, strain pmr1, hits give low values 0.96 | locus YGL173C, strain kem1, hits give low values 0.959 | locus YGL227W, strain vid30, hits give low values 0.977 | locus YGL240W, strain doc1, hits give low values 0.959 | locus YGL248W, strain PDE1, hits give low values 1.01 | locus YGL253W, strain hxk2, hits give low values 0.983 | locus YGR135W, strain pre9, hits give low values 1.02 | locus YGR229C, strain SMI1, hits give low values 1.02 | locus YGR252W, strain gcn5, hits give low values 1.03 | locus YHR013C, strain ard1, hits give low values 0.979 | locus YHR027C, strain rpn1, hits give low values 0.989 | locus YHR030C, strain SLT2, hits give low values 1.01 and 1 | locus YHR079C, strain IRE1 (second series), hits give low values 1.03 | locus YHR079C, strain IRE1, hits give low values 1 | locus YHR094C, strain hxt1, hits give low values 1.02 | locus YHR129C, strain ARP1, hits give low values 1.01 | locus YHR142W, strain chs7, hits give low values 0.966 | locus YHR200W, strain rpn10, hits give low values 1.02 | locus YIL066C, strain RNR3, hits give low values 1.01 | locus YIL073C, strain SPO22, hits give low values 1.06 | locus YIL125W, strain kgd1, hits give low values 1.02 | locus YIR030C, strain dcg1, hits give low values 1.03 | locus YJL092W, strain hpr5, hits give low values 0.978 | locus YJL095W, strain BCK1 (second series), hits give low values 0.974 | locus YJL095W, strain BCK1, hits give low values 1.02 and 0.989 | locus YJL115W, strain asf1, hits give low values 0.967 | locus YJL129C, strain trk1, hits give low values 0.931 | locus YJL134W, strain LCB3, hits give low values 1.01 | locus YJL154C, strain vps35, hits give low values 0.962 | locus YJL164C, strain tpk1, hits give low values 1 | locus YJL166W, strain qcr8, hits give low values 0.953 | locus YJL168C, strain set2, hits give low values 1.02 | locus YJL187C, strain SWE1 (second series), hits give low values 1.02 | locus YJR043C, strain POL32, hits give low values 0.998 | locus YJR066W, strain TOR1, hits give low values 0.992 | locus YJR075W, strain HOC1, hits give low values 1.01

From PubChem BioAssay AID1159580 (chemical genetic matrix, 2015)
